Sampled rows, rich in hits. Any-hit rate of the full collection: about 1.6%.
LYP act = LYP phosphatase activators, primary screen, biochemical, DiFMUP fluorescence, 2 µM. activation, % at 2 µM. actives 0.11% (n = 96,000). recombinant LYP; 0 = plate median, 100 = signal doubled;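 active = activation at 2 µM above a set limit, the mean plus 5 SD, cut at about 37% in these data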
sEH inhibitor = soluble epoxide hydrolase inhibitors, primary screen, biochemical, human sEH; Bifunctional epoxide hydrolase 2 (Homo sapiens), P34913; recombinant human sEH enzymatic activity assay; inhibition, % at 2 µM; actives 0.34% (n = 91,000); in the data active = inhibition above about 80%
PLAP act = PLAP enzyme activators, biochemical, luminescence, HTS; activation fold at 20 µM; purified PLAP enzyme, luminescent substrate read-out; stronger effect = higher value; Alkaline phosphatase, placental type (Homo sapiens), P05187; actives 1.2% (n = 96,000); AID 696, 2007; in the data active = activation fold above about 2
LYP inh 2 = PTPN22 phosphatase inhibitors, primary screen, biochemical, DiFMUP fluorescence, 2 µM; Tyrosine-protein phosphatase non-receptor type 22 (Homo sapiens), Q9Y2R2; recombinant LYP catalytic domain; inhibition, % at 2 µM; actives 0.21% (n = 96,000); AID 640, 2007;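 active = inhibition at 2 µM at or above a set limit, the screen mean plus 3 SD, cut at about 24% in these data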;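 note: 0% = DMSO with enzyme and 100% = enzyme fully blocked by orthovanadate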
EphB4 ephrin blk = EphB4-ephrin-B2 interaction antagonists, primary screen, biochemical, TNYL-RAW peptide probe, fluorescence polarization | Ephrin type-B receptor 4 (Homo sapiens), P54760 | inhibition, % at 7 µM | EphB4 LBD / TNYL-RAW-Alexa532 peptide | actives 0.15% (n = 97,000) | AID 720, 2007;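 active = inhibition above the screen-wide mean inhibition plus 3 SD, cut at about 15% in these data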;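 note: 0% = DMSO wells and 100% = excess unlabeled TNYL-RAW peptide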
sEH act = soluble epoxide hydrolase activators, primary screen, biochemical, human sEH. Bifunctional epoxide hydrolase 2 (Homo sapiens), P34913. purified human sEH enzymatic activity, activator screen. activation, % at 2 µM. actives 0.04% (n = 91,000); in the data active = activation above about 37%
Active calls of the source: *.

For CCn1c(O)c(C=Nc2ccc(N3CCOCC3)c(Br)c2)c(=O)n(CC)c1=S the results were LYP act -12, sEH inhibitor -2, PLAP act 1.2, LYP inh 2 12, EphB4 ephrin blk 0 and sEH act 2.
CN1C(=O)N(C)C(=O)C2(Cc3c(nc4ccccn4c3=O)N3CCc4ccccc4C32)C1=O (centres undefined) was read as LYP act -2, sEH inhibitor 4, PLAP act 1, LYP inh 2 0, EphB4 ephrin blk -5 and sEH act -4.
CC1=C(C(=O)N2CCC3(CC2)OCCO3)C2(CCC(C)CC2)OC1=O (centres undefined) was read as LYP act 4, sEH inhibitor 0, PLAP act 1.3, LYP inh 2 0, EphB4 ephrin blk 20* and sEH act -2.
Screening CCOC(=O)c1cc(C)n(CCc2cnc[nH]2)c1C returned PLAP act 2.4*.
For Cc1c(C(=O)N2CCC3(CC2)OCCO3)oc2ccccc12 the results were LYP act -2, sEH inhibitor 9, PLAP act 1.4, LYP inh 2 -4, EphB4 ephrin blk -2 and sEH act -6.
`O=C(NC1CC2CCC(C1)N2Cc1nnnn1Cc1ccco1)NC12CC3CC(CC(C3)C1)C2` (centres undefined) gave PLAP act 6.3.
`CCC(=NCc1cccnc1)c1c(O)n(Cc2ccccc2)c(=O)[nH]c1=O` gave LYP act 4, sEH inhibitor -3, PLAP act 1.7, LYP inh 2 -2, EphB4 ephrin blk -8 and sEH act 1.
`Oc1c(Br)cc(Br)cc1CN1CCN(Cc2ccccc2)CC1` gave LYP act -7, sEH inhibitor 21, PLAP act 2*, LYP inh 2 8, EphB4 ephrin blk 2 and sEH act -23.
Screening CCn1c(O)c(C=Nc2ccc(N3CCOCC3)cc2)c(=O)n(CC)c1=S returned LYP act -5, sEH inhibitor -8, PLAP act 1.1, LYP inh 2 4, EphB4 ephrin blk 16* and sEH act 8.
For CCN(CC)CCNC(=O)c1c(O)c2ccccc2n(Cc2ccccc2)c1=O the results were LYP act -1, sEH inhibitor -3, PLAP act 1.3, LYP inh 2 5, EphB4 ephrin blk 3 and sEH act 2.
`Oc1ccc(/C=N/NP(=S)(c2ccccc2)c2ccccc2)c(O)c1O` gave LYP act -11, sEH inhibitor 9, PLAP act 2.4*, LYP inh 2 12, EphB4 ephrin blk -4 and sEH act -10.
`CCN(CC)CCCNC(=O)c1c(O)c2ccccc2n(Cc2ccccc2)c1=O` gave LYP act -22, sEH inhibitor 3, PLAP act 1.5, LYP inh 2 24*, EphB4 ephrin blk 5 and sEH act -2.
For CCOC(=O)c1c(-n2c(C)cc(C=C3C(=O)NC(=S)NC3=O)c2C)sc2c1CCCC2 the results were LYP act -24, sEH inhibitor -6, PLAP act 0.5, LYP inh 2 29*, EphB4 ephrin blk 2 and sEH act 5.
Screening O=C(C1CC(=O)N(c2ccc(F)c(Cl)c2)C1)N1CCC2(CC1)OCCO2 (centres undefined) returned LYP act 1, sEH inhibitor -4, PLAP act 1, LYP inh 2 -3, EphB4 ephrin blk 3 and sEH act 4.
COc1ccc(OC)c(C2=NOC(C(=O)N3CCC4(CC3)OCCO4)C2)c1 (centres undefined) was read as LYP act 11, sEH inhibitor 2, PLAP act 1.2, LYP inh 2 -6, EphB4 ephrin blk 2 and sEH act -3.
For CCC(=NCCCn1ccnc1)c1c(O)n(Cc2ccccc2)c(=O)[nH]c1=O the results were LYP act 4, sEH inhibitor -15, PLAP act 2.1*, LYP inh 2 -3, EphB4 ephrin blk -1 and sEH act 16.
